Drawing on PubChem BioAssay AID651650 (Sanford-Burnham Center for Chemical Genomics, 2012), this text covers inhibition for 39 compounds.

For this assay, the target named is Neuropilin-1 (Homo sapiens) (UniProt O14786). Nature of the assay: NRP-1 b1b2 CendR peptide binding inhibitors, dose response, biochemical, FP and AlphaScreen panel (AID 651650). Conditions: NRP-1 b1b2 / RPARPAR peptide binding, FP or AlphaScreen; run 1, at 100 µM (top of the series). A general note: Alpha assays give light when donor and acceptor beads are brought close together.
Neuropilin-1 (Homo sapiens), sequence (O14786 whole entry, looked up): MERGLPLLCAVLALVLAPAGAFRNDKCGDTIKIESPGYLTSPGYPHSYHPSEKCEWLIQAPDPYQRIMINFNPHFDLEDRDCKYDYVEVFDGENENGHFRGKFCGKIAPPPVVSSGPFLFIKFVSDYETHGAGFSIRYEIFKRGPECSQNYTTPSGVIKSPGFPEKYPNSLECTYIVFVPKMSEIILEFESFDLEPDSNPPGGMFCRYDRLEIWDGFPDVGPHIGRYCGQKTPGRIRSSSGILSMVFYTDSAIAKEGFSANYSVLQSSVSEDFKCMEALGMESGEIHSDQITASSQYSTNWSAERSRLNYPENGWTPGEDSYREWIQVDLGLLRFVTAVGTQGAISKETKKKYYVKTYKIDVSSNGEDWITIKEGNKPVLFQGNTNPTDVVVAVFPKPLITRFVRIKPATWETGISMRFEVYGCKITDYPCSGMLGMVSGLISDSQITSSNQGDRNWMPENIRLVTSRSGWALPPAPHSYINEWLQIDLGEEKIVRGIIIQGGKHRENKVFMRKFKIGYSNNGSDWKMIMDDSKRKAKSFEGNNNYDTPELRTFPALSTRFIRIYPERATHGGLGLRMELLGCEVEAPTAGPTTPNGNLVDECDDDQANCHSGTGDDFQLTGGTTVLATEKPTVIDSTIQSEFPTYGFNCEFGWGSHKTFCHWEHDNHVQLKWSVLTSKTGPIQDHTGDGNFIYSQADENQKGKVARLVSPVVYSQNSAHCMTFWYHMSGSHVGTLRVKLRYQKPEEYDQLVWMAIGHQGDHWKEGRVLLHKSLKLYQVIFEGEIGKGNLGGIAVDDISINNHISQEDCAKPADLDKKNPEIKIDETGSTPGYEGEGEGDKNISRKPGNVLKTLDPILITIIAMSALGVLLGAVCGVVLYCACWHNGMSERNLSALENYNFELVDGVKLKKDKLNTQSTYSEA
What is called inhibition is the change of the read-out against control, counted positive when it falls. For `CCOc1ccccc1N1CCN(C(=O)c2ccncc2)CC1`, the inhibition is -22.8%.

Consider `O=C(O)c1ccccc1CSc1ccccn1`, for which the inhibition came out at 101%.

Regarding `CCOC(=O)Cc1cnc(NC(=O)NC(C(=O)OCC)(c2ccccc2)C(F)(F)F)s1` (centres undefined), the inhibition amounted to 99.2%.

As for `CC(C)c1ccc(S(=O)(=O)N2CCN(C(=O)CN3C(=O)c4ccccc4C3=O)CC2)cc1`, the inhibition came out at 64.7%.

For the compound `CCC(=O)Nc1nc2nc(-c3ccccc3)cc(-c3ccccc3)n2n1`, the inhibition amounted to 37.2%.

For `c1ccc2c(c1)CCCN2Cc1nnnn1CC1CCCO1` (centres undefined), the inhibition is 48.9%.

As for `CCn1ncc(Br)c1C(=O)N(C)C12CC3CC(CC(C3)C1)C2`, the inhibition came to 41.8%.

`CCOC(=O)CNc1ccc2c(c1)OCO2`: the inhibition was determined as 82.2%.

Consider `COc1ccc(-c2noc(CN(C(=O)c3ccc4c(c3)OCO4)C(C)C)n2)cc1`, for which the inhibition is 27.6%.

`O=C(COc1ccc(S(=O)(=O)N2CCCC2)cc1)Nc1ccc2c(c1)OCCO2`: the inhibition was 34%.

As to `Cc1ccc(COn2c(-c3ccc(Cl)cc3Cl)nc3ncccc32)cc1`, the inhibition was determined as 7.33%.

Turning to `CC(=O)Nc1ccc(Oc2cc(C#N)c(C#N)cc2N2CCOCC2)cc1`, the inhibition came to 10.4%.

With `Cn1c(=O)c2[nH]c(NCCCN3CCOCC3)nc2n(C)c1=O`, the inhibition turned out to be 44.2%.

As to `COC(=O)[C@@]1(Cc2ccc(OC)cc2)[C@H]2c3cc(C(=O)N4CCCC4)n(CCN4CCOCC4)c3C[C@H]2CN1C(=O)c1ccccc1`, the inhibition was 38.7%.

`O=[N+]([O-])c1ccc(-n2nnnc2CN2CCCCC2)cc1`: the inhibition was found to be 22.7%.

In the case of `CCOC(=O)c1c(=O)n(O)c2ccc(OC)cc2[n+]1[O-]`, the inhibition is -2.72%.

`CCOC(=O)C1(Cc2cccc(F)c2)CCN(Cc2ccon2)CC1`: the inhibition amounted to 61.1%.

Consider `O=C1N[C@H](Cc2c[nH]c3ccccc23)COC(=O)[C@H](Cc2ccc(F)cc2)C/C=C\C[C@H]1CC(=O)N(CCO)Cc1ccccc1`, for which the inhibition is 41.5%.

For `COc1cccc(OCC(=O)NNC(=S)Nc2ccc(Cl)cc2Cl)c1`, the inhibition is 27.2%.

Consider `Cc1ccc(NNS(=O)(=O)c2ccc(C)cc2)cc1`, for which the inhibition stood at 16.2%.

Consider `Cc1ccc(NC(=O)c2ccc3c(c2)S(=O)(=O)c2ccccc2C3=O)cc1S(=O)(=O)N1CCOCC1`, for which the inhibition was 26.3%.

Consider `CC(=O)C(=Cc1ccc(Cl)cc1)C(=O)c1ccccc1`, for which the inhibition was 27.1%.

Consider `Cc1cc(C)n2c(Nc3ccc4c(c3)OCCO4)c(-c3ccccn3)nc2n1`, for which the inhibition is 6.1%.

As for `O=C(Cc1ccccc1Cl)N1CCOCC1`, the inhibition worked out at 25.2%.

As for `COc1cc(C(=O)OCCCOC(=O)c2cc(OC)c(OC)c(OC)c2)cc(OC)c1OC`, the inhibition stood at 13.4%.

With `C=CCNC(=O)c1onc(CSc2ccc(F)c(F)c2)c1C(=O)NCC=C`, the inhibition came to 38.7%.

As for `CN(Cc1cnn(C)c1)C(=O)c1cc2ccccc2oc1=O`, the inhibition came out at 29.1%.

`Cc1onc(-c2ccccc2)c1C(=O)Nc1c(C)n(C)n(-c2ccccc2)c1=O`: the inhibition turned out to be 28.1%.

For the compound `COc1ccc(C(=O)N2CCC(C(=O)NCc3ccccn3)CC2)cc1`, the inhibition was 20.9%.

For the compound `N=C1C(=O)OCC1c1cc(Cl)ccc1NC(=O)Nc1ccccc1` (centres undefined), the inhibition is 47.4%.

Take `CNC(=O)Nc1ccccc1C(=O)NCc1ccccc1`: the inhibition stood at 25.7%.

In the case of `CN(Cc1ccccc1)C(=O)c1nc[nH]c1C(=O)N1CCN(C(=O)OC(C)(C)C)CC1`, the inhibition was found to be 53.3%.

Consider `Cc1cn([C@H]2C[C@H](O)[C@@H](CCC(=O)NCCc3ccc4ccccc4c3)O2)c(=O)[nH]c1=O`, for which the inhibition was 22.6%.

With `O=C1CCCN1CCCNC(=S)Nc1ccc(Cl)cc1Cl`, the inhibition was determined as 19.7%.

As to `O=C(Nc1ccccc1N1CCOCC1)c1ccc(N2CCCC2=O)cc1`, the inhibition amounted to 46.3%.

With `Cn1c(SCc2nc3ccccc3s2)nnc1-c1cccs1`, the inhibition was 65.1%.

Consider `Nc1ccc(C(=O)Nc2ccc(Nc3ccncc3)cc2)c([N+](=O)[O-])c1`, for which the inhibition was found to be 102%.

In the case of `COc1c2ccc(C(=O)NCc3cc(C(F)(F)F)cc(C(F)(F)F)c3)cc2nn1C`, the inhibition worked out at 38.2%.

On to `Cc1ccc(C(=O)O)cc1NC(=O)Nc1cccc2ccccc12`, for which the inhibition was determined as 30.6%.
